Data published in PubChem BioAssay (NCI).
Compounds without any hit were thinned out: in the full panel of roughly 79,000, 15% have a hit. A number with no mark means an inactive call. Active and inactive are the calls of the source. Rule as the data show it: active = growth inhibition above about 70%; inactive = the rest.

Test: NCI Yeast Anticancer Drug Screen. Data for the mgt1 strain (AID 153)
Conditions: S. cerevisiae mgt1 mutant growth inhibition, hits give high values
Procedure: Growth inhibition of yeast strains with defined genetic alterations is measured as a screen for potential anti-cancer activity. Selected strains with alterations in DNA damage repair or cell cycle control were exposed to compounds and growth inhibition was measured relative to vehicle treated controls. The strain used in this assay is mgt1

Structure (SMILES)	growth inhibition (at 1.2 µM) [%]	growth inhibition (at 3.7 µM) [%]	growth inhibition (at 11.0 µM) [%]	growth inhibition (at 33.0 µM)	growth inhibition (at 100.0 µM)
COC(=O)/C=C1/OC(c2ccc(Br)cc2)=C(Br)C1=O	3	3	-7	7%	87% (active)
COc1ccc(N=N/C(=N\NC(=O)c2cc(Br)ccc2O)c2ccc(N(CCC#N)CCC#N)cc2OC)cc1	33	35	24	46%	69%
O=C1NC(c2c(Cl)cccc2Cl)Nc2ccccc21 (stereo not given)	-14	-9	5	63%	96% (active)
CN(N=O)C(=O)N[C@@H](C=O)[C@@H](O)[C@H](O)[C@H](O)CO	-1	-1	-18	0%	-1%
S=c1[nH]nc(-c2ccc(Cl)cc2)s1	8	11	12	83% (active)	97% (active)
Cc1cc(Cl)ccc1NC(=O)/C(Cl)=C1/Sc2ccccc2NC1=O	-2	-1	-3	-5%	-2%
N#CC(=S)Nc1cccc(Cl)c1	2	15	24	42%	76% (active)
CCCCCC(=O)c1ccc(O)cc1O	17	-2	12	93% (active)	99% (active)
